Test results published in PubChem BioAssay (NCATS).
Inconclusive results are not listed. Values without a mark were called inactive. Active and inactive are the calls of the source. The call rests on the fitted dose curve; in most records, active means well fitted cell-killing curve with a large enough effect; inconclusive means small, poorly fitted or top-dose-only effect, or effect the other way; inactive means no such curve, though single readings can be large or run the other way.

Key:
[1] = Quantitative High-Throughput drug screen in 47 multiple myeloma cell lines against the NCATS MIPE library collection: KMS28PE_JCRB cell viability assay (AID 1918983); further: nearly all actives have a fitted effect of over 35% in size
Method in brief: (§1)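 ATP-based CellTiter-Glo luminescence after 48 h drug exposure (37 °C, 5% CO2) of 500 myeloma cells per well. DMSO-only wells set 100% viability, media-only wells 0%; MIPE 4.0 library added by pin tool.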

[2] = Quantitative High-Throughput drug screen in 47 multiple myeloma cell lines against the NCATS MIPE library collection: L363_DSMZ cell viability assay (AID 1918984); further: nearly all actives have a fitted effect of over 40% in size
Method in brief: as §1

[3] = Quantitative High-Throughput drug screen in 47 multiple myeloma cell lines against the NCATS MIPE library collection: KMS34_JCRB cell viability assay (AID 1918985); further: nearly all actives have a fitted effect of over 40% in size
Method in brief: as §1

[4] = Quantitative High-Throughput drug screen in 47 multiple myeloma cell lines against the NCATS MIPE library collection: OCIMY5_PLB cell viability assay (AID 1918988); further: nearly all actives have a fitted effect of over 65% in size
Method in brief: as §1

[5] = Quantitative High-Throughput drug screen in 47 multiple myeloma cell lines against the NCATS MIPE library collection: OPM1_PLB cell viability assay (AID 1918989); further: nearly all actives have a fitted effect of over 40% in size
Method in brief: as §1

[6] = Quantitative High-Throughput drug screen in 47 multiple myeloma cell lines against the NCATS MIPE library collection: XG6_PLB cell viability assay (AID 1919865); further: nearly all actives have a fitted effect of over 40% in size
Method in brief: as §1

[7] = Quantitative High-Throughput drug screen in 47 multiple myeloma cell lines against the NCATS MIPE library collection: XG1_PLB cell viability assay (AID 1919866); further: nearly all actives have a fitted effect of over 35% in size
Method in brief: as §1

[8] = Quantitative High-Throughput drug screen in 47 multiple myeloma cell lines against the NCATS MIPE library collection: OCIMY7_PLB cell viability assay (AID 1918987); further: nearly all actives have a fitted effect of over 65% in size
Method in brief: as §1

[9] = Quantitative High-Throughput drug screen in 47 multiple myeloma cell lines against the NCATS MIPE library collection: U266_ATCC cell viability assay (AID 1919864); further: nearly all actives have a fitted effect of over 35% in size
Method in brief: as §1

[10] = Quantitative High-Throughput drug screen in 47 multiple myeloma cell lines against the NCATS MIPE library collection: SKMM1_PLB cell viability assay (AID 1919863); details: SKMM1 myeloma viability, CellTiter-Glo ATP, 48 h; viability: hits give low values; further: nearly all actives have a fitted effect of over 35% in size; on viability: series mostly up to about 46 µM
Method in brief: as §1
Potency means the concentration at half of the fitted maximal effect.

Compound | Potency [1] | Potency [2] | Potency [3] | Potency [4] | Potency [5] | Potency [6] | Potency [7] | Potency [8] | Potency [9] | Potency [10] | viability [10] [%]
Clc1ccc2c(c1)C(N1CCNCC1)=Nc1ccccc1O2 | 18.7 µM (active) | inactive | 18.7 µM (active) | 20.9 µM (active) | 20.9 µM (active) | inactive | inactive |  |  |  | 
COc1nc(C)nc(Cl)c1NC1=NCCN1 | inactive | inactive |  |  | inactive |  |  | 18.7 µM (active) | 20.9 µM (active) |  | 
Clc1ccc(C(c2ccccc2Cl)C(Cl)Cl)cc1 (configuration not stated) | 23.5 µM (active) | inactive |  |  | 20.9 µM (active) |  |  | 18.7 µM (active) | 20.9 µM (active) | 20.9 µM (active) | 
Nc1nc2c(ncn2COC(CO)CO)c(=O)[nH]1 | 20.9 µM (active) | 20.9 µM (active) | 23.5 µM (active) | 20.9 µM (active) | 16.6 µM (active) | 20.9 µM (active) | 23.5 µM (active) | 2.64 µM (active) | 23.5 µM (active) | 20.9 µM (active) | 
O=C(C1CCCCC1)N1CC(=O)N2CCc3ccccc3C2C1 (configuration not stated) | inactive | inactive | inactive | inactive | inactive | 20.9 µM (active) | 16.6 µM (active) |  | inactive |  | 
CN(C)C(=O)C(CCN1CCC(O)(c2ccc(Cl)cc2)CC1)(c1ccccc1)c1ccccc1 | 14.8 µM (active) | inactive |  | 16.6 µM (active) | 23.5 µM (active) | 20.9 µM (active) | 18.7 µM (active) | 20.9 µM (active) | 18.7 µM (active) | 23.5 µM (active) | 
CN(C)CCCN1c2ccccc2CCc2ccc(Cl)cc21 | 14.8 µM (active) | 16.6 µM (active) |  | 0.418 µM (active) | 14.8 µM (active) | 0.372 µM (active) | 0.372 µM (active) | 0.187 µM (active) | 0.526 µM (active) | 14.8 µM (active) | 
COc1cc2nc(N3CCN(C(=O)c4ccco4)CC3)nc(N)c2cc1OC | 26.4 µM (active) | 7.43 µM (active) |  |  | 8.33 µM (active) | 7.43 µM (active) | 8.33 µM (active) | 10.5 µM (active) | 18.7 µM (active) | 23.5 µM (active) | 
CN(C)c1nc(N(C)C)nc(N(C)C)n1 | 23.5 µM (active) | inactive | inactive |  | inactive |  | inactive |  |  |  | 
CC(C)Cc1ccc(C(C)C(=O)O)cc1 (configuration not stated) | inactive | inactive | inactive | inactive | inactive | 6.45 µM (active) | inactive | inactive |  |  | 
COC(=O)Nc1nc2ccc(C(=O)c3cccs3)cc2[nH]1 | 0.0059 µM (active) | 0.001 µM (active) | 0.0026 µM (active) | 0.0021 µM (active) | 0.0132 µM (active) |  |  |  |  | 0.0017 µM (active) | 
Cc1cn([C@H]2C=C[C@@H](CO)O2)c(=O)[nH]c1=O | inactive | inactive | inactive |  | inactive | 3.82 µM (active) | inactive |  | inactive |  | 87.6
CCc1cccc2c3c([nH]c12)C(CC)(CC(=O)O)OCC3 (configuration not stated) | inactive | inactive | inactive |  | inactive | inactive | inactive |  | inactive |  | 
COc1cc2nc(N3CCN(C(=O)C4COc5ccccc5O4)CC3)nc(N)c2cc1OC (configuration not stated) | 23.5 µM (active) | inactive | inactive |  | 18.7 µM (active) | 20.9 µM (active) | 29.6 µM (active) | 18.7 µM (active) |  |  | 137
Cn1cnc2c1c(=O)[nH]c(=O)n2C | 18.7 µM (active) | 7.43 µM (active) | 16.6 µM (active) | 14.8 µM (active) | 10.5 µM (active) | 16.6 µM (active) | 14.8 µM (active) | 5.9 µM (active) | 23.5 µM (active) | 20.9 µM (active) | 
CN1CCC(=C2c3ccccc3CC(=O)c3sccc32)CC1 | inactive | 23.5 µM (active) |  | 23.5 µM (active) | 23.5 µM (active) | 5.9 µM (active) | 8.33 µM (active) |  |  |  | 102
O=C(c1ccc(F)cc1)C1CCN(CCn2c(=O)[nH]c3ccccc3c2=O)CC1 | inactive | inactive | inactive | 26.4 µM (active) | inactive | inactive |  | inactive | 4.69 µM (active) |  | 
C[C@@H]1CC(=O)NN=C1c1ccc(NN=C(C#N)C#N)cc1 | 23.5 µM (active) | inactive | 20.9 µM (active) | 18.7 µM (active) | 18.7 µM (active) | 23.5 µM (active) | 18.7 µM (active) |  |  |  | 
O=C1c2c(O)ccc(O)c2C(=O)c2c(NCCNCCO)ccc(NCCNCCO)c21 | 0.935 µM (active) | 2.35 µM (active) | 2.96 µM (active) | 1.32 µM (active) | 0.935 µM (active) | 0.118 µM (active) | 0.332 µM (active) | 1.05 µM (active) | 1.05 µM (active) | 2.96 µM (active) | 
NC(=O)NO | 2.35 µM (active) | 5.9 µM (active) |  | 0.235 µM (active) | 0.833 µM (active) | 2.35 µM (active) | 9.35 µM (active) | 0.132 µM (active) | 2.64 µM (active) | 10.5 µM (active) | 
O=C(Nc1ccc([N+](=O)[O-])cc1Cl)c1cc(Cl)ccc1O | 2.09 µM (active) | 1.05 µM (active) | 1.66 µM (active) | 1.66 µM (active) | 0.833 µM (active) | 1.32 µM (active) | 0.935 µM (active) |  |  | 1.48 µM (active) | 

Compound | Potency [1] | Potency [2] | Potency [3] | Potency [4] | Potency [5] | Potency [6] | Potency [7] | Potency [8] | Potency [9] | Potency [10] | viability [10] [%]
CC#C[C@]1(O)CC[C@H]2[C@@H]3CCC4=CC(=O)CCC4=C3[C@@H](c3ccc(N(C)C)cc3)C[C@@]21C | 1.32 µM (active) | 2.64 µM (active) | 1.32 µM (active) | 0.833 µM (active) | 1.48 µM (active) | 0.264 µM (active) | 0.743 µM (active) | 1.18 µM (active) | 0.662 µM (active) | 4.18 µM (active) | 
CN1C(C(=O)Nc2ccccn2)=C(O)c2ccccc2S1(=O)=O | inactive | inactive | inactive | inactive |  | inactive | inactive |  | inactive |  | 103
NC(=O)OCC(COC(N)=O)c1ccccc1 | inactive | inactive | inactive |  |  | inactive | inactive |  | 10.5 µM (active) |  | 
CC(C)(C)C(=O)Oc1ccc(S(=O)(=O)Nc2ccccc2C(=O)NCC(=O)O)cc1 | inactive | inactive | inactive |  | inactive |  |  |  |  |  | 142
CS(=O)(=O)CCNCc1ccc(-c2ccc3ncnc(Nc4ccc(OCc5cccc(F)c5)c(Cl)c4)c3c2)o1 | 26.4 µM (active) | 9.35 µM (active) | 29.6 µM (active) | 0.0743 µM (active) | 6.62 µM (active) | 0.001 µM (active) | 0.0187 µM (active) | 0.0833 µM (active) | 5.9 µM (active) | 23.5 µM (active) | 
CNCCCC12CCC(c3ccccc31)c1ccccc12 | 23.5 µM (active) | 16.6 µM (active) |  | 23.5 µM (active) | 23.5 µM (active) | 18.7 µM (active) | 26.4 µM (active) |  | 16.6 µM (active) | 18.7 µM (active) | 
NS(=O)(=O)c1cc2c(cc1Cl)NCNS2(=O)=O | inactive | inactive | inactive |  |  |  | 7.43 µM (active) |  |  |  | 114
CN(CCOc1ccc(NS(C)(=O)=O)cc1)CCc1ccc(NS(C)(=O)=O)cc1 | inactive | inactive | inactive |  | inactive | 13.2 µM (active) | inactive | inactive | inactive |  | 109
Cn1c(=O)c2c(ncn2C)n(C)c1=O | inactive | inactive | inactive |  |  | inactive | inactive |  | inactive |  | 
CN1C2CCC1CC(OC(=O)C(CO)c1ccccc1)C2 (configuration not stated) | inactive | inactive |  |  | inactive | inactive | inactive | inactive |  |  | 
CC(=O)OCC(CCn1cnc2cnc(N)nc21)COC(C)=O | inactive | inactive | inactive | inactive | 0.0012 µM (active) | inactive | inactive |  |  |  | 
CC(C)NCC(O)COc1ccc(CCOCC2CC2)cc1 (configuration not stated) | inactive | inactive | 5.9 µM (active) | inactive | inactive |  | inactive |  |  |  | 
CN(C)CCC=C1c2ccccc2C=Cc2ccccc21 | 16.6 µM (active) | inactive | inactive | 14.8 µM (active) | 18.7 µM (active) |  |  | 14.8 µM (active) |  |  | 
COc1ccccc1N1CCN(CC(O)COc2cccc3ccccc23)CC1 (configuration not stated) | 13.2 µM (active) |  | inactive |  | 14.8 µM (active) |  | inactive |  | inactive |  | 119
CC(C)(Oc1ccc(C2CC2(Cl)Cl)cc1)C(=O)O (configuration not stated) | inactive |  |  |  | inactive |  | inactive | inactive | inactive |  | 131
O=c1[nH]cc(F)c(=O)[nH]1 | inactive |  |  | inactive |  | 4.69 µM (active) | 7.43 µM (active) | 7.43 µM (active) | 3.32 µM (active) | 13.2 µM (active) | 
COc1ccc2[nH]cc(CCNC(C)=O)c2c1 | inactive |  |  |  |  |  | inactive | inactive | 8.33 µM (active) |  | 123
Nc1c2c(nc3ccccc13)CCCC2 | 14.8 µM (active) |  |  | 23.5 µM (active) | inactive | inactive | inactive | inactive |  |  | 
NC12CC3CC(CC(C3)C1)C2 | inactive |  |  | 0.0026 µM (active) |  | 2.96 µM (active) |  | inactive | 26.4 µM (active) |  | 134
Cc1cc(C(C)(C)C)c(O)c(C)c1CC1=NCCN1 | inactive | inactive |  |  | inactive | inactive | inactive |  | inactive |  | 
